From PubChem BioAssay AID1159580 (chemical genetic matrix, 2015)
Several values for one entry are separate records, joined by “and”; a condition that tells them apart may be missing. Identical values can stand only once. In all, about 5,500 compounds went through this assay and about 2,000 (36%) were called active. Not shown: some 18% with an inconclusive outcome. Rule as the data show it: active = normalized growth mostly below about 0.91 (no sharp cut-off); inconclusive = no clear call, values can overlap the other calls; inactive = mostly above about 0.92. This is one part of the list.

Experiment: chemical genetic growth profiling, strain panel (AID 1159580);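 also: tested at 20 µM; growth read once vehicle control cultures reached saturation at 30 °C; 1 = growth at the plate median or of vehicle wells; lower values mean less growth of the strain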
Conditions: growth OD

Measured: normalized growth

Clc1ccc(C(c2ccccc2Cl)C(Cl)Cl)cc1 (stereo not given)
inactive: S. cerevisiae deletion strains, locus YJR066W, strain TOR1, active compounds read low 0.894 | S. cerevisiae deletion strains, locus YJR075W, strain HOC1, active compounds read low 1 | S. cerevisiae deletion strains, locus YKL009W, strain mrt4, active compounds read low 0.98 | S. cerevisiae deletion strains, locus YKL068W, active compounds read low 0.995 | S. cerevisiae deletion strains, locus YKL085W, strain MDH1 (second series), active compounds read low 0.989 | S. cerevisiae deletion strains, locus YKL085W, strain MDH1, active compounds read low 0.989 | S. cerevisiae deletion strains, locus YKL160W, strain elf1, active compounds read low 0.923 | S. cerevisiae deletion strains, locus YKL190W, strain CNB1, active compounds read low 1.03 | S. cerevisiae deletion strains, locus YKR001C, strain vps1, active compounds read low 0.968 | S. cerevisiae deletion strains, locus YKR026C, strain gcn3, active compounds read low 0.979 | S. cerevisiae deletion strains, locus YKR091W, strain srl3, active compounds read low 0.976 | S. cerevisiae deletion strains, locus YLL001W, strain dnm1, active compounds read low 0.91 | S. cerevisiae deletion strains, locus YLL026W, active compounds read low 0.962 | S. cerevisiae deletion strains, locus YLL041C, strain sdh2, active compounds read low 0.972 | S. cerevisiae deletion strains, locus YLR039C, strain RIC1, active compounds read low 0.978 | S. cerevisiae deletion strains, locus YLR058C, strain SHM2, active compounds read low 0.994 | S. cerevisiae deletion strains, locus YLR102C, strain apc9, active compounds read low 0.993 | S. cerevisiae deletion strains, locus YLR113W, strain HOG1, active compounds read low 0.93 | S. cerevisiae deletion strains, locus YLR221C, strain rsa3, active compounds read low 0.927 | S. cerevisiae deletion strains, locus YLR258W, strain gsy2, active compounds read low 0.984 | S. cerevisiae deletion strains, locus YLR262C, strain YPT6 (second series), active compounds read low 0.881 | S. cerevisiae deletion strains, locus YLR262C, strain YPT6, active compounds read low 0.955 | S. cerevisiae deletion strains, locus YLR268W, strain sec22, active compounds read low 0.988 | S. cerevisiae deletion strains, locus YLR320W, strain mms22, active compounds read low 0.929 | S. cerevisiae deletion strains, locus YLR330W, strain CHS5, active compounds read low 1 | S. cerevisiae deletion strains, locus YLR342W, strain FKS1 (second series), active compounds read low 1 | S. cerevisiae deletion strains, locus YLR342W, strain FKS1, active compounds read low 0.999 | S. cerevisiae deletion strains, locus YLR357W, strain rsc2, active compounds read low 1.04 | S. cerevisiae deletion strains, locus YLR370C, strain arc18, active compounds read low 0.968 | S. cerevisiae deletion strains, locus YLR371W, strain rom2, active compounds read low 0.985 | S. cerevisiae deletion strains, locus YLR384C, strain iki3, active compounds read low 0.97 | S. cerevisiae deletion strains, locus YLR418C, strain cdc73, active compounds read low 0.91 | S. cerevisiae deletion strains, locus YML016C, strain PPZ1, active compounds read low 0.992 | S. cerevisiae deletion strains, locus YML032C, strain rad52, active compounds read low 0.979 | S. cerevisiae deletion strains, locus YML120C, strain ndi1, active compounds read low 0.932 | S. cerevisiae deletion strains, locus YML124C, strain tub3, active compounds read low 0.988 | S. cerevisiae deletion strains, locus YMR058W, strain fet3, active compounds read low 0.952 | S. cerevisiae deletion strains, locus YMR078C, strain ctf18, active compounds read low 0.984 | S. cerevisiae deletion strains, locus YMR125W, strain sto1, active compounds read low 0.991 | S. cerevisiae deletion strains, locus YMR129W, active compounds read low 0.972 | S. cerevisiae deletion strains, locus YMR205C, strain PFK2, active compounds read low 0.918 | S. cerevisiae deletion strains, locus YMR223W, strain ubp8, active compounds read low 0.978 | S. cerevisiae deletion strains, locus YMR231W, strain pep5, active compounds read low 0.97 | S. cerevisiae deletion strains, locus YMR263W, strain SAP30, active compounds read low 0.975 | S. cerevisiae deletion strains, locus YMR307W, strain GAS1, active compounds read low 0.986 | S. cerevisiae deletion strains, locus YNL067W, strain RPL9B, active compounds read low 0.993 | S. cerevisiae deletion strains, locus YNL128W, strain TEP1, active compounds read low 1.01 and 1.02 | S. cerevisiae deletion strains, locus YNL153C, strain GIM3, active compounds read low 1.01 | S. cerevisiae deletion strains, locus YNL183C, strain NPR1, active compounds read low 0.914 | S. cerevisiae deletion strains, locus YNL197C, strain WHI3, active compounds read low 1.1 | S. cerevisiae deletion strains, locus YNL209W, strain ssb2, active compounds read low 0.983 | S. cerevisiae deletion strains, locus YNL224C, strain SQS1, active compounds read low 1 | S. cerevisiae deletion strains, locus YNL233W, strain BNI4, active compounds read low 1.01 | S. cerevisiae deletion strains, locus YNL248C, strain rpa49, active compounds read low 0.99 | S. cerevisiae deletion strains, locus YNL250W, strain rad50, active compounds read low 0.987 | S. cerevisiae deletion strains, locus YNL271C, strain bni1, active compounds read low 0.987 | S. cerevisiae deletion strains, locus YNL298W, strain CLA4, active compounds read low 0.978 | S. cerevisiae deletion strains, locus YNL307C, strain MCK1, active compounds read low 0.912 | S. cerevisiae deletion strains, locus YNL322C, strain KRE1 (second series), active compounds read low 0.976 | S. cerevisiae deletion strains, locus YNL322C, strain KRE1, active compounds read low 1 | S. cerevisiae deletion strains, locus YNR049C, strain mso1, active compounds read low 0.978 | S. cerevisiae deletion strains, locus YNR052C, strain pop2, active compounds read low 0.985 | S. cerevisiae deletion strains, locus YOL006C, strain TOP1, active compounds read low 0.918 | S. cerevisiae deletion strains, locus YOL012C, strain htz1 0.884 | S. cerevisiae deletion strains, locus YOL147C, strain pex11, active compounds read low 0.991 | S. cerevisiae deletion strains, locus YOR001W, strain rrp6, active compounds read low 0.931 | S. cerevisiae deletion strains, locus YOR061W, strain CKA2, active compounds read low 1 | S. cerevisiae deletion strains, locus YOR069W, strain VPS5, active compounds read low 1.01 | S. cerevisiae deletion strains, locus YOR070C, strain gyp1, active compounds read low 0.996 | S. cerevisiae deletion strains, locus YOR080W, strain dia2, active compounds read low 0.969 | S. cerevisiae deletion strains, locus YOR083W, strain WHI5, active compounds read low 0.921 | S. cerevisiae deletion strains, locus YOR106W, strain vam3, active compounds read low 0.888 | S. cerevisiae deletion strains, locus YOR136W, strain idh2, active compounds read low 0.976 | S. cerevisiae deletion strains, locus YOR144C, strain elg1, active compounds read low 0.991 | S. cerevisiae deletion strains, locus YOR184W, strain ser1, active compounds read low 0.963 | S. cerevisiae deletion strains, locus YOR231W, strain MKK1, active compounds read low 0.948 | S. cerevisiae deletion strains, locus YOR265W, strain rbl2, active compounds read low 0.97 | S. cerevisiae deletion strains, locus YOR270C, strain vph1, active compounds read low 0.789 | S. cerevisiae deletion strains, locus YOR290C, strain snf2, active compounds read low 0.983 | S. cerevisiae deletion strains, locus YOR316C, strain cot1, active compounds read low 0.984 | S. cerevisiae deletion strains, locus YPL051W, strain arl3, active compounds read low 0.956 | S. cerevisiae deletion strains, locus YPL055C, strain LGE1, active compounds read low 1.03 | S. cerevisiae deletion strains, locus YPL106C, strain sse1, active compounds read low 1 | S. cerevisiae deletion strains, locus YPL240C, strain hsp82, active compounds read low 0.983 | S. cerevisiae deletion strains, locus YPL241C, strain CIN2, active compounds read low 1.01 | S. cerevisiae deletion strains, locus YPL256C, strain CLN2, active compounds read low 0.908 | S. cerevisiae deletion strains, locus YPR119W, strain clb2, active compounds read low 0.991 | S. cerevisiae deletion strains, locus YPR141C, strain kar3, active compounds read low 0.995 | S. cerevisiae deletion strains, locus YPR163C, strain tif3, active compounds read low 0.992 | S. cerevisiae deletion strains, locus YPR167C, strain met16, active compounds read low 0.989 | S. cerevisiae deletion strains, strain wtn01, active compounds read low 0.977 | S. cerevisiae strains, strain wild type, active compounds read low 1.01
active: S. cerevisiae deletion strains, locus YLR027C, strain aat2, active compounds read low 0.889 | S. cerevisiae deletion strains, locus YNL071W, strain lat1, active compounds read low 0.907 | S. cerevisiae deletion strains, locus YPL078C, strain atp4, active compounds read low 0.889
